Results filed as inconclusive are left out. Activity calls are given as the source filed them. Unless noted, the call rests on the fitted dose curve.
Legend:
[1] = Validation screen for inhibitors of Lassa infection (AID 463096); further: potency means the concentration at half of the fitted maximal effect
[2] = Inducers of the Endoplasmic Reticulum Stress Response (ERSR) in human glioma: Validation (AID 504836; active means well fitted curve in the direction sought with a large enough effect)
Outline: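 ERSR induction read as luciferase luminescence (Bright-Glo, 10 min at room temperature) in stably transfected human U87-MG glioma cells exposed to compounds for 16 h, using GRP78 as sensor.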

[3] = qHTS for Inhibitors of the Functional Ribonucleoprotein Complex (vRNP) of Lassa (LASV) Arenavirus: LASV Primary Screen - GLuc reporter signal (AID 1347082; calls by dose curve; tested in HEK293 reporter line; further: series mostly up to about 57 µM; nearly all actives have a fitted effect of over 60% in size)
[4] = qHTS for Inhibitors of the Functional Ribonucleoprotein Complex (vRNP) of Lassa (LASV) Arenavirus: Viability assay - alamar blue signal for LASV Primary Screen (AID 1347083; calls by dose curve; tested in HEK293 reporter line; further: series mostly up to about 57 µM; nearly all actives have a fitted effect of over 80% in size)
[5] = qHTS for Inhibitors of the Functional Ribonucleoprotein Complex (vRNP) of Lymphocytic Choriomeningitis Arenaviruses (LCMV): Viability assay - alamar blue signal for LCMV Primary Screen (AID 1347085; calls by dose curve; tested in HEK293 reporter line; further: series mostly up to about 57 µM; nearly all actives have a fitted effect of over 80% in size)
[6] = target: Nucleoprotein (Lymphocytic choriomeningitis virus (strain Armstrong)) (UniProt P09992); experiment: qHTS for Inhibitors of the Functional Ribonucleoprotein Complex (vRNP) of Lymphocytic Choriomeningitis Arenaviruses (LCMV): LCMV Primary Screen - GLuc reporter signal (AID 1347086); further: series mostly up to about 57 µM; nearly all actives have a fitted effect of over 70% in size
Chain of Nucleoprotein (Lymphocytic choriomeningitis virus (strain Armstrong)) (P09992 whole entry, looked up): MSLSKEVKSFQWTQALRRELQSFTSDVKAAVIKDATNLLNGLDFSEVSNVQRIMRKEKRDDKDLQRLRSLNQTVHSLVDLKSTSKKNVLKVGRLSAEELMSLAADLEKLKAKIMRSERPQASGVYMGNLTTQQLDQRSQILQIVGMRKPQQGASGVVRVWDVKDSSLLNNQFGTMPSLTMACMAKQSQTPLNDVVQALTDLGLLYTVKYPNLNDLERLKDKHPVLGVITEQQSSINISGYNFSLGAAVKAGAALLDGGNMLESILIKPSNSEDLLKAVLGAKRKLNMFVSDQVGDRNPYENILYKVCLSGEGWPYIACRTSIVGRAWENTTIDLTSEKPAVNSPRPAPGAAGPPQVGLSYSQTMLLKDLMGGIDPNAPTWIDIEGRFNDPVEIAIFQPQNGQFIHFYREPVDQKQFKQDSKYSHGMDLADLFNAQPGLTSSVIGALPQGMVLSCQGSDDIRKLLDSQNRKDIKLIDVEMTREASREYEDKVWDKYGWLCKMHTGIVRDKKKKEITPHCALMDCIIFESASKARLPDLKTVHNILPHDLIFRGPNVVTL

Measured: Potency

CCCCC/C=C\CC(O)/C=C/c1cccc(CC(O)CCCCO)n1 (centres undefined)
inactive: all assays above

O=C(O)CCCC[C@@H]1CCSS1
inactive: all assays above

O=C(O)[C@@H]1C[C@H](C(=O)O)N1
inactive: all assays above

CC(C)(C)c1onc(OCP(=O)(O)O)c1CC(N)C(=O)O (centres undefined)
inactive: all assays above

CC1=C(C(=O)O)N2C(=O)[C@@H](NC(=O)C(N)C3=CCC=CC3)[C@H]2SC1 (some centres undefined)
inactive: all assays above

C=CCN1CCc2c(cc(O)c(O)c2Br)[C@@H](c2ccccc2)C1
inactive: all assays above

CCCCCCCCCCCCCCCC(=O)NCC(COP(=O)([O-])OCC[N+](C)(C)C)OCC (centres undefined)
active: [1] 11.2 µM
inactive: all other assays above

CCCCCCCCCC(=O)NC(CN1CCOCC1)[C@H](O)c1ccccc1 (some centres undefined)
inactive: all assays above

O=C1C2C=CC=CC2=NC(=S)N1CCN1CCC(=C(c2ccc(F)cc2)c2ccc(F)cc2)CC1 (centres undefined)
inactive: all assays above

Cc1cccc(C)c1OCC(N)C(C)C (centres undefined)
inactive: all assays above

O=C(O)CC1CCCc2ccccc2C1O (centres undefined)
inactive: all assays above

NC(=O)CC[C@H](N)C(=O)O
inactive: all assays above

COC(=O)C1=C(C)NC(C)=C([N+](=O)[O-])C1c1ccccc1C(F)(F)F (centres undefined)
inactive: all assays above

CC(N)=NCCCC[C@@H](N)C(=O)O
inactive: all assays above

CCCCCCCCCCCCCCCCCCNC(=O)OCC(COP(=O)([O-])OCC[n+]1ccsc1)OC (centres undefined)
inactive: all assays above

CCCCS(=N)(=O)CC[C@H](N)C(=O)O (some centres undefined)
inactive: all assays above

O=C(O)[C@H]1NCCC[C@H]1C(=O)O
inactive: all assays above

COC(=O)C(N)Cc1ccc(Cl)cc1 (centres undefined)
inactive: all assays above

O=C(/C=C/c1ccc(O)cc1)c1ccc(O)cc1O
inactive: all assays above

CCCCCCCCCCCCCCCCCCOC[C@H](COP(=O)([O-])OCC[N+](C)(C)C)OC
inactive: all assays above

CC1CCN=C(N)S1 (centres undefined)
inactive: all assays above

CN(C)CCC(c1ccc(Cl)cc1)c1ccccn1 (centres undefined)
inactive: all assays above

CNCCC(Oc1ccccc1C)c1ccccc1 (centres undefined)
inactive: all assays above

Cc1cccc(C2CN(C)CCc3c2cc(O)c(O)c3Cl)c1 (centres undefined)
inactive: all assays above

Nc1ccc(CCNc2ncnc3c2ncn3C2OC(CO)C(O)C2O)cc1 (centres undefined)
inactive: all assays above

CC(C)NCC(O)COc1ccc(CC(N)=O)cc1 (centres undefined)
inactive: all assays above

CC1CCN(CC[C@H]2CCCN2S(=O)(=O)c2cccc(O)c2)CC1
inactive: all assays above

Oc1cc(O)c2c(c1)O[C@H](c1ccc(O)c(O)c1)[C@@H](O)C2
inactive: all assays above

COc1cc(C(O)CO)ccc1O (centres undefined)
inactive: all assays above

CN1C2CCC1CC(OC(c1ccccc1)c1ccccc1)C2 (centres undefined)
active: [1] 10 µM
inactive: all other assays above

CC1C(=O)N(C)C(=O)c2nc[nH]c21 (centres undefined)
inactive: all assays above

C=C(C)C1CC=C(C(=O)O)CC1 (centres undefined)
inactive: all assays above

COc1cccc(OC)c1OCCNCC1COc2ccccc2O1 (centres undefined)
inactive: all assays above

C[C@@H](CN1CCC(Cc2ccccc2)CC1)[C@@H](O)c1ccc(O)cc1
inactive: all assays above

Reference: PubChem BioAssay (NCATS)
